Screening results from PubChem BioAssay.
Compounds with a hit are over-represented: about 3.5% of the library has one in this group of screens.
TEAD-YAP block – TEAD-YAP interaction inhibition. AID 1259422. inhibition, % at 9.12 µM. hit rate 1.4% among 640,000. HEK-TIYL cells, TEAD-Gal4/YAP UAS-luciferase luminescence; in the data active means inhibition above about 32%
FBW7 activator – human FBW7 E3 ligase activation, primary screen; hit rate 0.13% among 650,000; AlphaScreen FBW7–phospho-cyclin E peptide binding, activator screen; normalized activity (activation), % at 26.1 µM; Q969H0; in the data active means normalized activity above about 1.9%;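 further: purified mutant Fbw7 with reduced substrate affinity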
GPR151 activ – human GPR151 activation; activation, % at 11.2 µM; PathHunter beta-arrestin GPR151 cells, luminescence; hit rate 1% among 650,000; Q8TDV0; in the data active means activation above about 4.9%
Target sequence (Q8TDV0 whole entry, looked up): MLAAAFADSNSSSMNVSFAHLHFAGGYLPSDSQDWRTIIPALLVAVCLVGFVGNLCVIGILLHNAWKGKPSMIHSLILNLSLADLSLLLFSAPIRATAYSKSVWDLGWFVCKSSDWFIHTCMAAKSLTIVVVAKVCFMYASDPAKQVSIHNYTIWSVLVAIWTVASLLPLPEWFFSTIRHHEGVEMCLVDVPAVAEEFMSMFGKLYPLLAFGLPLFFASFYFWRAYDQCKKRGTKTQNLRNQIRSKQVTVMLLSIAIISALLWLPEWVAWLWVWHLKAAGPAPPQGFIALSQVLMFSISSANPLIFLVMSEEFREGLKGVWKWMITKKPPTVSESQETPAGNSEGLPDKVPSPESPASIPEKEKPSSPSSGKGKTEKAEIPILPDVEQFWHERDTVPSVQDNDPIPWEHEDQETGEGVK
MITF inh – human MITF inhibition, primary screen; O75030; AlphaScreen MITF homodimerization, bead proximity signal; inhibition, % at 2.6 µM; hit rate 0.91% among 650,000; AID 1259374; in the data active means inhibition above about 50%
Numbers stand for hits; – = inactive.

SMILES	TEAD-YAP block	FBW7 activator	GPR151 activ	MITF inh
CCNC(=O)/C(C#N)=C/c1c(Oc2cccc(C)c2C)nc2c(C)cccn2c1=O	35	–	–	–
CCOC(=O)N1CCc2c(sc(NCc3cccc(OC)c3OC)c2C(=O)Nc2ccc(OC)cc2OC)C1	36.9	–	–	–
O=c1c(Cl)c(Cl)cnn1C12CC3CC(CC(C3)C1)C2	78	–	–	–
c1ccc(CCNc2nccn3c(-c4ccsc4)cnc23)nc1	50.1	–	–	–
Oc1c(C(c2cccs2)N2CCOCC2)cc(Cl)c2cccnc12 (stereo unspecified)	57	–	–	–
CCOC(=O)CNC(=O)CCCNC(=O)Cn1cnc2sc(C)c(C)c2c1=O	–	–	–	–
Cc1ccc(C)n1CCCC(=O)Nc1ccc2c(c1)OCCO2	59	–	–	–
COc1ccc(N2C(=O)c3ccc4c5c(ccc(c35)C2=O)C(=O)N(c2ccc(OC)cc2)C4=O)cc1	–	–	–	–
Nc1nccc(-c2ccc3nc(C4COc5ccc(C(=O)NCCc6cccs6)cc5C4)[nH]c3c2)n1 (stereo unspecified)	–	23.8	–	–
O=C(NCC(c1ccco1)S(=O)(=O)c1cccs1)c1ccco1 (stereo unspecified)	–	–	–	–
CC1=C(C(=O)Nc2ccc(C)cn2)C(c2ccc(C)cc2)C2=C(CC(C)(C)CC2=O)N1 (stereo unspecified)	–	–	–	–
Cc1ncn(-c2ccc(Nc3ncc4cccc(-c5cnn(C(C)C)c5)c4n3)cc2)n1	52.1	–	–	–
C=CCc1cccc(/C=N/NC(=O)c2ccccc2O)c1O	42	–	–	–
CO/N=C(/C(=O)N[C@@H]1C(=O)N2C(C(=O)O)=C(COC(C)=O)CS[C@H]12)c1csc(N)n1	–	–	–	–
Cc1ccc(C(=O)c2sc3nc4c(cc3c2N)CCC4)c(C)c1	–	2.0	–	–
Cc1cc(C)cc(OCC(=O)Nc2ccc(NC(=O)c3cccs3)cc2)c1	–	2.2	–	–
COCCCNS(=O)(=O)c1ccc(OC)c(Cl)c1Cl	–	–	–	–
CC(C)(C)OC(=O)N1CCc2c(cnn2-c2cccc(C(=O)Nc3ccc(N4CCOCC4)cc3)c2)C1	–	4.1	–	–
COCCn1c(C)cc(/C=C2\C(=O)NC(=O)N(c3cccc(OC)c3)C2=O)c1C	–	–	–	–
COc1ccc2c(c1)CC(C(=O)Nc1ccc(-c3cn[nH]n3)cc1)CO2 (stereo unspecified)	–	5.9	–	–
O=S(=O)(NC1CCCCCCC1)c1ccccc1	–	–	–	–
CCOC(=O)/C(C#N)=C/c1ccc(O)c(OC)c1	–	–	–	–
O=C(NC1CCC(CC2CCC(NC(=O)c3ccncc3)CC2)CC1)c1ccncc1 (stereo unspecified)	32	–	–	–
Cc1ccc(-c2cnn3c(N4CCC[C@H]4CO)ccnc23)cc1	96.2	–	–	–
CC(OC(=O)c1ccc(Cl)c(Cl)c1)C(N)=O (stereo unspecified)	–	–	–	–
SMILES	TEAD-YAP block	FBW7 activator	GPR151 activ	MITF inh
O=C(CC1(O)C(=O)N(Cc2ccccc2)c2ccc(Br)cc21)c1ccncc1 (stereo unspecified)	–	–	–	–
O=C(COc1ccc(OCc2ccccc2)cc1)NNC(=S)NCCN1CCOCC1	–	–	–	–
Cc1ccc(C(=O)Nc2cccc(C(=O)O)c2)o1	–	–	–	–
COc1cccc(CN2CCC(=O)N(Cc3ccc(F)cc3)CC2)c1	–	–	–	–
O=C(O)c1ccc2c(c1)C1C=CCC1C(c1ccc([N+](=O)[O-])cc1)N2 (stereo unspecified)	–	–	–	84
CC(C)CNC(=S)N1CCC(n2cnc3cc(F)ccc32)CC1	–	–	–	–
COc1cc(/C=N/NC(=S)Nc2cccc(C(=O)O)c2)ccc1O	32	–	–	–
COc1ccc2sc(Nc3nc(-c4ccccn4)cs3)nc2c1	37	–	–	–
CC1(C2CCN(C(=O)Cc3ccsc3)CC2)NC(=O)N(C2Cc3ccccc3C2)C1=O (stereo unspecified)	–	–	–	–
CCOc1ccc(N(C(C)C(=O)Nc2ccccc2Cl)S(C)(=O)=O)cc1 (stereo unspecified)	–	–	–	–
Cn1nc(-c2ccc(OCC(=O)N3CCCCC3)cc2)c2ccccc2c1=O	52	–	–	–
COc1cccc(/C=N/NC(=S)Nc2cccc(C(=O)O)c2)c1O	61	–	–	112
CC(N)(Cc1ccc(O)c(O)c1)C(=O)O (stereo unspecified)	–	–	–	56
CCCOC(=O)c1ccc(Nc2nc(C)cc(=O)[nH]2)cc1	–	–	–	–
COc1ccc(C(=O)Nn2c(SCc3ccc([N+](=O)[O-])cc3)nc3ccccc3c2=O)cc1	49	–	–	–
COCCNC(=O)c1ccc2c(c1)CC(c1nc3ccc(-c4ccnc(N)n4)cc3[nH]1)CO2 (stereo unspecified)	–	–	–	–
CC(NC1CCN(c2cccc(NC(=O)c3ccncc3)c2)CC1)c1ccc(Cl)cc1 (stereo unspecified)	36	–	–	–
Cc1cc(C)c(OCCCCN2CCNCC2)c(C)c1	–	–	–	–
Cc1cccc(N2CCN(C(=O)c3cc(S(=O)(=O)N4CCCC4)cn3C)CC2)c1C	57.5	–	–	–
Fc1ccccc1-c1cnc2ccc(NCc3ccco3)nn12	39	–	–	–
OCC1CCCN1c1cc(Nc2ccccc2)ncn1 (stereo unspecified)	–	–	–	–
O=C(CSc1nc(-c2ccccc2)c(-c2ccccc2)o1)Nc1cc(C(F)(F)F)cc(C(F)(F)F)c1	–	–	–	–
Cc1ccccc1-c1nc2c(=O)n(C)c(=O)nc-2n(C)n1	91	–	–	–
O=C(CCCCCNC(=O)c1ccc(Br)cc1)Nc1ccc(Br)cn1	–	–	–	–
CCc1ccc(-c2cc(C(=O)N3CCCCC3)c3ccccc3n2)cc1	–	–	–	–
SMILES	TEAD-YAP block	FBW7 activator	GPR151 activ	MITF inh
Cc1c(NC(=O)/C(=C\c2ccccc2)NC(=O)c2ccccc2)c(=O)n(-c2ccccc2)n1C	–	1.9	–	–
COc1cc(C(C(=O)Nc2c(C)cccc2C)N(Cc2ccco2)C(=O)c2ccc(-n3cnnn3)cc2)ccc1O (stereo unspecified)	–	–	–	–
Fc1ccc(CCn2c(C3COc4ccccc4O3)nc3ncc(-c4ccncc4)cc32)cc1 (stereo unspecified)	51	–	–	–
COc1ccc2c(c1)CC(c1nc3cc(-c4cn[nH]c4C)ccc3c(=O)[nH]1)CO2 (stereo unspecified)	40	–	–	–
COc1ccc(-c2nc(C(=O)NCc3ccccc3)cs2)cc1	–	–	–	–
COCCCNC(=S)N1CCC(NC(=O)c2ccccc2C)CC1	–	–	–	–
CC1=C(C(=O)OC2CCCCCC2)C(c2cccc(Br)c2)C2=C(CC(C)(C)CC2=O)N1 (stereo unspecified)	–	–	–	–
CC(=O)Nc1ccc(/C=c2\sc3nc4ccccc4n3c2=O)cc1	57.0	–	–	–
COc1cc(C(=O)Nc2ccc3c(c2)Nc2ccccc2CC3)cc(OC)c1OC	62	–	–	–
Cc1nc2ccccn2c1C(=O)Nc1ccc(CC(=O)NCc2cccs2)cc1	54.8	–	–	–
Cc1ccc(NCc2nc3ccccc3n2C)cc1	35	–	–	–
CC(C)n1c(N2CCN(C(=O)Nc3ccccc3)CC2)nc2ccccc21	–	–	–	–
Cc1ccc(C(=O)c2sc3nc(C)ccc3c2N)c(C)c1	37	–	–	–
COc1ccc(OC)c(NC(=O)CC2Nc3ccccc3NC2=O)c1 (stereo unspecified)	–	–	–	–
